In PubChem BioAssay AID1568 (National Center for Advancing Translational Sciences (NCATS), 2009):
Inconclusive results are not listed. Where a call stands in place of a potency, no number is given. Active and inactive are the calls of the source. Calls follow the shape of the dose curve; as a rule, active = well fitted curve in the direction sought with a large enough effect; inconclusive = small, poorly fitted or top-dose-only effect, or effect the other way, or another doubt; inactive = no such curve, though single readings can be large or run the other way.

Assay: Cell Viability Secondary Assay to Characterize qHTS Inhibitors of the Interaction of Thyroid Hormone Receptor and Steroid Receptor Coregulator 2
Details: cell viability counter-screen, qHTS titration; series mostly up to 29.9 µM
Source text: NIH Molecular Libraries Probe Production Network [MLPCN]
NIH Chemical Genomics Center [NCGC]
Assay Provider: R. Kip Guy, St. Jude Children's Research Hospital
Thyroid receptor (TR) regulates many homeostatic processes including basal metabolism, cardiovascular function, body weight, and lipid trafficking. TR modulators are potential therapeutics for obesity and hyperlipidemias but current thyroid analogs have undesirable side effects, particularly cardiac stimulation. This secondary assay characterized selected actives identified in the qHTS for Inhibitors of the Interaction of Thyroid Hormone Receptor and Steroid Receptor Coregulator 2. The human follicular thyroid carcinoma cell line WRO (kindly provided by Dr. M. D. Ringel) stably expresses TRbeta and a luciferase reporter gene fused to TR response element. The effect of compounds on the viability of these cells was assessed by measuring ATP levels. Compounds that reduce cell viability are likely cytotoxic.
NCGC Assay Protocol Summary:
Cells were maintained in RPMI 1640 culture medium supplemented with 10% heat-inactivated FBS, 0.33 mg/ml hygromycin, 0.33 mg/ml geneticin, 50 units/ml penicillin, 50 ug/ml streptomycin. Cells were harvested and resuspended at 330,000 cells/ml in assay medium (50% DMEM 50% F-12 medium without Phenol-Red (Cellgro #16-405-CV), L-glutamine, 10% heat inactivated and charcoal treated FBS, 100 uM non-essential amino acid, 50 units/ml penicillin, 50 ug/ml streptomycin). Cells were dispensed at 10,000 cells/30 ul/well into 384 well plates (Corning 3917) and incubated 12 h at 37 C and 5% CO2. Compounds and T3 (100nM final concentration) were added using a pin tool and plates were incubated 16 h incubation at 37 C and 5% CO2. Following incubation, plates were equilibrated at ambient temperature for 30 min, 20 ul of CellTiter-Glo (Promega) was added and luminescence was detected by an EnVision (PerkinElmer).

## CCCCCn1c(N)c(C(=O)NCc2cccs2)c2nc3ccccc3nc21
  Potency: inactive

## Cc1[nH]n(-c2ccccc2)c(=O)c1C(c1ccc([N+](=O)[O-])cc1)c1c(C)[nH]n(-c2ccccc2)c1=O
  Potency: inactive

## COP(=S)(OC)Oc1ccc([N+](=O)[O-])cc1
  Potency: 31.6 µM (active)

## O=C(O)CC1OCC=C2CN3CCC45C6=CC(=O)C(=O)C([N+](=O)[O-])=C6NC4C1C2CC35 (stereo not given)
  Potency: inactive

## CN1CC[C@@]2(C)c3cc(O)ccc3N(C)C2O1 (stereo not given in full)
  Potency: 14.1 µM (active)
